Structures are written as SMILES. Hit rate of the full screen: of about 330,000 compounds, about 1,900 (0.58%) were called active. Another 4% or so got no clear call; they are omitted. Not all results are given here. Entries with a potency or affinity are not part of this list. Values without a mark were called inactive. Rule as the data show it: inconclusive = inhibition above about 70% without an active follow-up result; inactive = below that.

The values that follow come from PubChem BioAssay AID449762 (Southern Research Specialized Biocontainment Screening …, 2010).

This test can be described thus: M. tuberculosis growth inhibition, HTS (AID 449762).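 Also: bacterial growth assessed after seven days of incubation.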 The following applies: M. tuberculosis H37Rv growth inhibition, 7H9 media; at 25 µM; hits give high values.
One may read the inhibition as the drop in the measured response relative to a control, in per cent. Take `COC(=O)C(CCCN1C(=O)c2ccccc2C1=O)(NC(C)=O)c1nnn(C)n1` (stereo unspecified): the inhibition was -2.74%.
Regarding `COC(=O)c1cccc(-c2noc(-c3ccccc3F)n2)c1`, the inhibition is -2.87%.
Next, `Cc1ccc(NC(=O)c2sccc2-n2cccc2)c(Cl)c1`: 4.85%; `Cc1cccc(NC(=O)c2sccc2-n2cccc2)c1C`: 6.88%.
Consider `Cc1ccc2cc(CN(c3ccccc3C)S(=O)(=O)c3ccccc3)c(=O)[nH]c2c1`, for which the inhibition was 11.1%.
Regarding `CNC(=O)c1ccsc1NC(=O)c1ccccc1`, the inhibition was -14.7%.
Take `Nc1sccc1C(=O)c1ccccc1`: the inhibition was -3.41%.
As to `COc1ccc(CCNCC(O)COc2ccc(Cl)cc2)cc1OC` (stereo unspecified), the inhibition is -0.15%.
In the case of `Cc1cc(OCC(O)CNC(C)(C)C)ccc1Cl` (stereo unspecified) it was -5.73%; in that of `Cc1cc(C)c(OCC(=O)OCC(=O)NC2CCCCCCC2)c(C)c1`, -6.93%; in that of `CCN(CC)S(=O)(=O)c1ccc(C(=O)NNC2=NS(=O)(=O)c3ccccc32)cc1`, -5.34%.
On to `COc1ccccc1N1CCN(Cc2nc3ccsc3c(=O)[nH]2)CC1`, for which the inhibition was -2.58%.
Next, `O=c1[nH]c(CN2CCN(c3ccccc3Cl)CC2)nc2ccsc12`: 6.57%; `COC(=O)C1=C(c2c(C)noc2C)C[C@@H]2CC[C@H]1N2C(=O)N1CCC(C)CC1`: -12.5%.
As to `COc1ccc(-c2nnc(SCc3ccc(C(=O)O)cc3)n2C)cc1OC`, the inhibition was 2.72%.
`COc1ccc(C(=O)C2CCN(C(=S)NCC3CCCO3)CC2)cc1` (stereo unspecified): the inhibition was 0.55%.
Next, `CC(C)=CCC[C@](C)(O[C@@H]1O[C@H](CO[C@@H]2OC[C@@H](O)[C@H](O)[C@H]2O)[C@@H](O)[C@H](O)[C@H]1O)C1CC[C@]2(C)C1[C@H](O)CC1[C@@]3(C)CC[C@H](O[C@@H]4O[C@H](CO)[C@@H](O)[C@H](O)[C@H]4O)C(C)(C)C3CC[C@]12C` (stereo partly specified): 1.5%; `CC(C)=CCC[C@](C)(O)C1CC[C@]2(C)C1[C@H](O)CC1[C@@]3(C)CC[C@H](O[C@@H]4O[C@H](CO)[C@@H](O)[C@H](O)[C@H]4O[C@@H]4O[C@H](CO)[C@@H](O)[C@H](O)[C@H]4O)C(C)(C)C3CC[C@]12C` (stereo partly specified): -2.47%.
In the case of `N#Cc1cc(Nc2c(N)nc[nH]c2=O)c([N+](=O)[O-])cc1C#N` it was -9.11%; in that of `CCc1ccccc1OCCCOc1ccc(OC)cc1`, 3.7%; in that of `O=C(COC(=O)c1ccc([N+](=O)[O-])s1)NCc1ccccc1`, 40.3%.
Next, `Cc1[nH]c2ccccc2c1C(=O)COC(=O)c1ccccc1O`: -1.43%; `CC(C)[C@H](NC(N)=O)C(=O)NNC(=O)COc1cccc(C(F)(F)F)c1`: -1.74%.
Turning to `CC(C)NC(=O)COc1ccc(OCc2ccccc2)cc1`, the inhibition is -4.33%.
As for `CC(C)Oc1ccc(NC(N)=O)cc1`, the inhibition is -11.6%.
In the case of `CCOC(=O)C(=O)Nc1ccc(OCc2ccccc2)cc1` it was 62.7%.
Next, `CCOc1ccc(NC(C)=O)cc1`: 3.93%.
Next, `Cc1ccc(S(=O)(=O)n2nc(-n3c(C)ccc3C)c3c(F)cccc32)c2ccccc12`: 11.8%; `O=C(N/N=C/C=C/c1ccc([N+](=O)[O-])cc1)c1cccs1`: 3.01%.
On to `O=C(N/N=C/C=C/c1ccccc1[N+](=O)[O-])c1cccs1`, for which the inhibition was -11.8%.
Next, `Cc1noc(NS(=O)(=O)c2ccc(NC(=O)C(C)(C)C)cc2)c1C`: 3.27%.
In the case of `C=CCNC(=O)Cc1ccc(S(=O)(=O)N2CCOCC2)s1`, the inhibition is -1.17%.
In the case of `COc1cc(C(C)=O)ccc1OCC(O)Cn1nc(C)c(Br)c1C` (stereo unspecified) it was 3.09%; in that of `NS(=O)(=O)c1ccc(CNC(=O)c2ccc3ccccc3n2)cc1`, 7.68%; in that of `O=C(Cc1cn2ccsc2n1)Nc1nc2c(s1)CN(Cc1ccccc1)CC2`, -6%.
Turning to `O=C(Cc1cn2ccsc2n1)Nc1nc2c(s1)CCCC2`, the inhibition is -0.56%.
Take `COc1ccc(S(=O)(=O)Nc2c3ccccc3nc(=O)n2-c2ccccc2)cc1`: the inhibition is 5.16%.
Next, `O=C1CCC(C(=O)N(Cc2cccs2)C2(C(=O)NC3CCCCC3)CCCCC2)N1` (stereo unspecified): 1.48%; `O=C1C=C(c2ccc(Oc3ccccc3)cc2)C[C@@H](c2ccc(F)cc2)C1`: 24.8%.
As to `CCOc1ccc(OCCCC(=O)Nc2cc(Cl)ccc2-n2cncn2)cc1`, the inhibition was 9.23%.
With `N#CC(C#N)=C1CCc2ccccc2N1`, the inhibition is -3.11%.
Next, `O=C(NCCO)/C(=C\c1ccc([N+](=O)[O-])o1)NC(=O)c1ccccc1`: 59%; `CCCCOC(=O)/C(=C\c1ccc([N+](=O)[O-])o1)NC(=O)c1ccccc1`: -4.98%; `COc1ccc(C2C(C(=O)Nc3ccccn3)=C(C)Nc3ncnn32)c(OC)c1` (stereo unspecified): -4.42%.
In the case of `COc1ccc(OC)c(-c2csc(NC(=O)CSc3ccccc3)n2)c1` it was -4.32%.
In the case of `COc1ccc(CC(=O)Nc2ccc(S(=O)(=O)Nc3onc(C)c3C)cc2)cc1OC` it was 5.55%; in that of `COc1ccc(NC(=O)COC(=O)CCCc2c[nH]c3ccccc23)cc1`, 37.6%; in that of `COc1ccc(C2NN=C(c3c[nH]c4ccccc34)C2O)cc1` (stereo unspecified), 4.48%.
For `O=C(COC(=O)c1ccc2c(c1)C(=O)N(CCc1ccccc1)C2=O)Nc1ccc(OC(F)F)cc1`, the inhibition is -2.61%.
Consider `CCC(CO)(C(=O)OC1C[N+]2(C)CCC1CC2)c1ccccc1` (stereo unspecified), for which the inhibition was -13.2%.
In the case of `OCCN1CCN(Cc2cc(Cl)c3cccnc3c2O)CC1` it was 6.31%.
In the case of `CCOC(=O)N1CCN(Cc2ccc(O)c3ncccc23)CC1` it was 55.4%; in that of `CC(=O)Nc1ccc(S(=O)(=O)NCCc2c[nH]c3ccc(C)cc23)cc1`, 0.51%.
In the case of `COc1ccc(OCCCCN(C)Cc2ccccc2)cc1` it was 13.7%; in that of `COc1ccc(CNC(=O)[C@@H]2CC=C[C@@H]3CCN(Cc4ccc(Cl)c(Cl)c4)C(=O)[C@@H]32)cc1`, 18.4%; in that of `O=C(NNC(=S)Nc1ccccc1)c1ccncc1`, 7.24%.
